TDP1 cell noCPT = qHTS for Inhibitors of human tyrosyl-DNA phosphodiesterase 1 (TDP1): qHTS in cells in absence of CPT; DT40 Tdp1-/- hTDP1 cells, no CPT, ATP luminescence, 48 h; Potency, µM (highest dose often 46.2 µM), hits mostly inhibitors; hit rate 15% among 420,000; also: nearly all actives have a fitted effect of over 55% in size
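Cells were dispensed at 400 per well, compounds added by pin tool, plates incubated ≥48 hr at 37 °C, then CellTiter-Glo added for 30 min at room temperature before luminescence reading. Line: DT40 Tdp1-/- complemented with hTDP1; camptothecin omitted.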
HT1080-NT tox = qHTS for induction of synthetic lethality in tumor cells producing 2HG: qHTS for the HT-1080-NT fibrosarcoma cell line; HT-1080-NT fibrosarcoma viability, CellTiter-Glo ATP luminescence, 48 h; hit rate 1.6% among 360,000; Potency, µM (top dose mostly 46.1 µM), hits mostly cytotoxic;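 also: NT is the 2HG producing partner of a matched IDH1 knockdown line; nearly all actives have a fitted effect of over 55% in size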
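A 48-hour cytotoxicity screen used HT-1080-NT cells plated 2 hours before compound delivery. ATP-based CellTiter-Glo luminescence measured viability, normalized to DMSO and no-cell controls.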
KB-V1 MDR tox = qHTS assay for MDR1-selective chemotherapeutics: Primary screen using the drug-selected MDR subline cells KB-V1; KB-V1 MDR cells viability, CellTiter-Glo, 72 h; Potency, µM (doses to about 46.1 µM), most hits filed as cytotoxic; hit rate 3.4% among 400,000; AID 1347076, 2019; also: nearly all actives have a fitted effect of over 60% in size
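KB-V1 cells (P-gp-expressing MDR subline of KB-3-1) in phenol-red-free DMEM with 10% FBS were exposed to library compounds over a concentration series for 72 h at 37 degrees C. Viability read by CellTiter-Glo luminescence; concentration-effect curves fitted after normalization.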
KB-3-1 cytotox = qHTS assay for MDR1-selective chemotherapeutics: Primary screen using the parental adenocarcinoma cell KB-3-1; hit rate 1.4% among 400,000; Potency, µM (highest dose often 46.1 µM), most hits filed as cytotoxic; KB-3-1 viability, CellTiter-Glo ATP luminescence, 72 h; also: nearly all actives have a fitted effect of over 60% in size
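Parental KB-3-1 adenocarcinoma cells in phenol-red-free DMEM with 10% FBS were pin-treated with compounds at several concentrations, incubated 72 h at 37 °C, and viability read by CellTiter-Glo luminescence; concentration-effect curves were fitted after normalization.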
HT1080 IDH1KD tx = qHTS for induction of synthetic lethality in tumor cells producing 2HG: qHTS for the HT-1080-IDH1KD cell line; Potency, µM (top dose mostly 46.1 µM), most hits filed as cytotoxic; hit rate 2% among 360,000; HT-1080 IDH1 knockdown viability, ATP luminescence, 48 h
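Assay cells: HT-1080 with IDH1 knockdown, 750 per well, RPMI/5% FBS. Exposure: 48 h at 37 °C following 2 h pre-incubation. Read: CellTiter-Glo luminescence; fitted concentration-response, curve class assigned.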
DT40 TDP1 CPT = qHTS for Inhibitors of human tyrosyl-DNA phosphodiesterase 1 (TDP1): qHTS in cells in presence of CPT. chicken DT40 Tdp1-/-;hTDP1 cells + 20 nM CPT, ATP luminescence, 48 h. Potency, µM (top dose mostly 46.2 µM), most hits filed as inhibitors. hit rate 12% among 420,000; also: nearly all actives have a fitted effect of over 55% in size
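Chicken DT40 Tdp1-/- cells stably complemented with human TDP1 were seeded at 400 cells/well in medium containing 20 nM camptothecin, exposed to pin-transferred compounds, and grown at 37 °C for at least 48 hr. Viability was read as ATP luminescence.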
Of the large screens only hits and unclear results are named; the others gave an inactive call. A selection: hits, their analogues and other compounds. The true share with any hit is near 19%. Calls follow the shape of the dose curve; as a rule, active = well fitted curve in the direction sought with a large enough effect; inconclusive = small, poorly fitted or top-dose-only effect, or another doubt; inactive = no such curve, though single readings can be large; an effect the other way counts as inactive or inconclusive.

O=C(CSc1nc2ccccc2o1)N/N=C/c1ccc(C(=O)O)cc1	none
CCOc1ccc(S(=O)(=O)N2CCN(C(=O)c3cc4ccccc4o3)CC2)cc1	TDP1 cell noCPT 21µM, DT40 TDP1 CPT 21µM
CCc1c(-c2ccc(OC)cc2)ncn1Cc1cccc(-c2ccccc2)c1	TDP1 cell noCPT 4.61µM, HT1080-NT tox inconclusive, KB-V1 MDR tox 16.4µM, KB-3-1 cytotox inconclusive, HT1080 IDH1KD tx inconclusive, DT40 TDP1 CPT 7.31µM
CC(=O)Nc1ccc(/C=C/C(=O)c2ccc3c(c2)OCCO3)cc1	TDP1 cell noCPT inconclusive, HT1080-NT tox inconclusive, HT1080 IDH1KD tx inconclusive, DT40 TDP1 CPT inconclusive
O=S(=O)(NCC1CCCO1)c1ccc(Cl)nc1 (stereo not given)	none
COc1ccc(NC(=O)C2CCN(c3cc(-c4ccccc4)nc4ncnn34)CC2)cc1OC	TDP1 cell noCPT 23µM, HT1080-NT tox inconclusive, KB-V1 MDR tox inconclusive, KB-3-1 cytotox inconclusive, HT1080 IDH1KD tx inconclusive, DT40 TDP1 CPT 18µM
COc1ccc(NC(=O)C2Cc3c(-c4ccncc4)ccnc3O2)cc1OC (stereo not given)	TDP1 cell noCPT inconclusive, DT40 TDP1 CPT inconclusive
O=C(Nc1ccc(N2CCOCC2)cc1)C1CCCN(S(=O)(=O)c2ccccc2)C1 (stereo not given)	TDP1 cell noCPT inconclusive, DT40 TDP1 CPT inconclusive
Cn1c(C(=O)N2CCCc3ccccc32)cc2sccc21	KB-V1 MDR tox 15µM, KB-3-1 cytotox inconclusive
CCOC(=O)c1c(NC(=O)c2ccco2)sc(C(=O)N2CCCC2)c1C	TDP1 cell noCPT inconclusive, KB-V1 MDR tox 2.31µM, DT40 TDP1 CPT inconclusive
COC(=O)CSC1=C(C#N)C(c2cccc(F)c2)CC(=O)N1 (stereo not given)	TDP1 cell noCPT 23µM, HT1080-NT tox 15µM, KB-V1 MDR tox inconclusive, KB-3-1 cytotox 16µM, HT1080 IDH1KD tx inconclusive, DT40 TDP1 CPT inconclusive
Cc1cccc(C)c1NC(=O)C(c1ccnc2ccccc12)n1c(=O)c(-c2ccccc2)nc2ccccc21 (stereo not given)	TDP1 cell noCPT 15µM, KB-V1 MDR tox inconclusive, DT40 TDP1 CPT inconclusive
COc1ccccc1Nc1ncnc2c1nc1n2CCCC1	TDP1 cell noCPT 8.2µM, DT40 TDP1 CPT 7.3µM (no result: HT1080-NT tox, KB-V1 MDR tox, KB-3-1 cytotox, HT1080 IDH1KD tx)
CCCCOCCCNC(=O)C[C@@H]1C[C@@]2(C(=O)OC)CCCCC=C2N(Cc2ccc3c(c2)OCO3)C1=O	TDP1 cell noCPT inconclusive, KB-V1 MDR tox inconclusive, DT40 TDP1 CPT inconclusive
O=[N+]([O-])c1ccc(NS(=O)(=O)c2ccc(Cl)c(Cl)c2)cc1	TDP1 cell noCPT 10µM, HT1080-NT tox 16µM, KB-V1 MDR tox inconclusive, KB-3-1 cytotox inconclusive, HT1080 IDH1KD tx 18µM, DT40 TDP1 CPT 9.2µM
COc1ccc(CCN=C(N)NS(=O)(=O)c2ccc(C)cc2)cc1	TDP1 cell noCPT inconclusive
Fc1cc2[nH]c(=S)[nH]c2cc1Cl	KB-V1 MDR tox 3.7µM, KB-3-1 cytotox 8.2µM
COc1cccc(C(=O)Oc2ccc3ccc(=O)oc3c2)c1	none
CC(=O)c1cccc(CN2CCCC(C(=O)Nc3cccc(-n4cccn4)c3)C2)c1 (stereo not given)	TDP1 cell noCPT 23µM, DT40 TDP1 CPT inconclusive
CC(C)C(CO)N1CCN(Cc2ccccc2)CCC1=O (stereo not given)	none
Cc1cc2c(c(SCC#N)n1)C(=O)OC2	none
Cc1ccc(C)c(NC(=O)Cn2cc(S(=O)(=O)Cc3cccc(Cl)c3)c3ccccc32)c1	TDP1 cell noCPT inconclusive, DT40 TDP1 CPT 16.4µM (no result: HT1080-NT tox, HT1080 IDH1KD tx)
Cc1ccnc(NC(=O)c2ccc(S(=O)(=O)N3CCCC3)cc2)c1	KB-V1 MDR tox inconclusive
CCOC(=O)c1nnn2c1nc(N1CCCCC1)c1ccccc12	TDP1 cell noCPT inconclusive, KB-V1 MDR tox inconclusive, DT40 TDP1 CPT inconclusive
CCCS(=O)(=O)C(=C(Nc1ccccc1)Nc1ccccc1)S(=O)(=O)CCC	KB-V1 MDR tox inconclusive
COc1ccc2c(c1)C(CC(=O)NN)CCC2 (stereo not given)	HT1080-NT tox 7.31µM, KB-V1 MDR tox inconclusive, KB-3-1 cytotox 23.1µM, HT1080 IDH1KD tx 1.64µM
Cc1c(Br)c([N+](=O)[O-])nn1CC(=O)NC1CCCCCC1	KB-V1 MDR tox inconclusive, KB-3-1 cytotox inconclusive

Source: PubChem
